Test results reported in PubChem BioAssay AID1851 (National Center for Advancing Translational Sciences (NCATS), 2009).
The campaign covered roughly 16,000 compounds. About 2,600 (16%) were called active. Roughly 20% stayed inconclusive and do not appear here. Calls come from the whole dose curve; as a rule, active = well fitted curve in the direction sought with a large enough effect; inconclusive = small, poorly fitted or top-dose-only effect, or effect the other way; inactive = no such curve, though single readings can be large or run the other way. Not all results are given here.

Each compound was assayed against Cytochrome P450 2D6 (Homo sapiens) (UniProt P10635) (assay: Cytochrome panel assay with activity outcomes). Settings: recombinant CYP, pro-luciferin dealkylation, luminescence, p450-cyp2d6; series mostly up to 57.1 µM.
Chain of Cytochrome P450 2D6 (Homo sapiens) (P10635 whole entry, looked up): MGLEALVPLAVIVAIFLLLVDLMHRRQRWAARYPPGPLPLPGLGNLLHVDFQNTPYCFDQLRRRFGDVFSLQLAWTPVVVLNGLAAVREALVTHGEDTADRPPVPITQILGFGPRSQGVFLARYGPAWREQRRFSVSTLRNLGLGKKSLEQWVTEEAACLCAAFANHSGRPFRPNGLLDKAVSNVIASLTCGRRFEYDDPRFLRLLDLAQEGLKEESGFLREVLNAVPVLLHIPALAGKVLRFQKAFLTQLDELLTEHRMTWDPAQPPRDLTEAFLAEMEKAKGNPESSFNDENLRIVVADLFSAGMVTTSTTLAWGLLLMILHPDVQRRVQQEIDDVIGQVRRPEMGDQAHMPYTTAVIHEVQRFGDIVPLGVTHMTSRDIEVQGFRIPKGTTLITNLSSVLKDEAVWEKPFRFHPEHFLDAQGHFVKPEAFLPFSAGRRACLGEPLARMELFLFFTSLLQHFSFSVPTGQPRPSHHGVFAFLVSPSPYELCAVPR
% is set by controls: 0 for no effect and ±100 for the full control effect.

Row | SMILES | AC50 | activity, negative = inhibition
1 | COC(=O)N1CCC2(CC1)CCN(c1ccncc1)CC2 | inactive | 
2 | COc1cccc(N(CC(=O)Nc2cccc(C(C)=O)c2)S(C)(=O)=O)c1 | 0.141 µM (active) | 
3 | COC(=O)c1ccc(NC(=O)c2ccccc2NS(=O)(=O)c2ccccc2)cc1 | 15.8 µM (active) | 
4 | COc1ccc(CNc2ncnc3ccc(-c4c(C)noc4C)cc23)c(OC)c1 | 15.8 µM (active) | 
5 | COC(=O)[C@@H]1[C@@H](O)[C@]2(O)c3ccccc3O[C@]2(c2ccccc2)[C@H]1c1ccccc1 |  | -3% [at 11.4 µM] (inactive)
6 | O=C(c1ccc(C(F)(F)F)cc1)c1c[nH]c(C(=O)NCCCn2ccnc2)c1 | 2.51 µM (active) | 
7 | O=C(CSc1nc2ccccc2c2ccccc12)c1ccccc1 |  | 15.3% [at 11.4 µM] (inactive)
8 | Cc1cc(C)nc(NN2C(=O)/C(=C/c3ccccc3)SC2=S)n1 | inactive | 
9 | COc1ccc(-c2ccc(=O)n(CC(=O)Nc3nnc(C(C)C)s3)n2)cc1OC | inactive | 
10 | CCCCN1CCCC[C@H]1C(=O)Nc1c(C)cccc1C | 0.501 µM (active) | 
11 | Cc1ccc(NC(=O)CCN2C(=O)c3ccncc3C2=O)cc1 | inactive | 
12 | Cc1ccccc1-c1ccc2ncnc(N3CCNCC3)c2c1 | inactive | 
13 | Cc1cccc(C(=O)N2CCN(c3ccc([N+](=O)[O-])c(NCc4ccco4)c3)CC2)c1 | inactive | 
14 | COc1ccccc1NC(=O)CCN1C(=O)C2CC=C(Cl)CC2C1=O (centres undefined) | inactive | 
15 | CN(C(=S)NC(=O)c1ccccc1Br)C1CCCCC1 | inactive | 
16 | Cc1ccc(NC(=O)CN(C)C(=O)CSc2n[nH]c(N)n2)cc1 | inactive | 
17 | CN(C)/C=C/C(=O)c1ccc(F)cc1 | inactive | 
18 | CCC(=O)Nc1ccc2c(c1)C(=O)c1ccccc1C2=O | 7.08 µM (active) | 
19 | CNc1ccnc(-c2ccccc2OC)n1 | 5.01 µM (active) | 
20 | CS(=O)(=O)N1CCC[C@@]2(CCN(C(c3ccccc3)c3ccccc3)C2)C1 | 3.98 µM (active) | 
21 | N[C@@H](CS(=O)O)C(=O)O | inactive | 
22 | COc1ccccc1NC(=O)C1=C(C)Nc2nc(-c3ccc(N(C)C)cc3)nn2C1c1ccncc1 (centres undefined) | inactive | 

Row | SMILES | AC50 | activity, negative = inhibition
23 | Cc1cc2cc3c(C)cc(=O)oc3c(C)c2o1 | inactive | 
24 | O=S(=O)(/N=C(/Nc1ccc(F)cc1F)c1ccc(Cl)cc1)c1ccccc1 | inactive | 
25 | COc1ccc2c(c1OC)C(=O)OC2Nc1ncccc1C (centres undefined) | inactive | 
26 | COc1ccc(-c2cc(C(F)(F)F)nc(N3CCCCC3)n2)cc1OC | inactive | 
27 | COCCn1c(=O)c(-c2cccs2)nc2cnc(N(C)C)nc21 | inactive | 
28 | COc1ccc(NC(=O)N2CCC3(CC2)CCN(C(=O)c2cccn2C)CC3)cc1 | inactive | 
29 | CCCCn1cnc2c(cnn2-c2ccc(F)cc2)c1=O | inactive | 
30 | CCc1ccccc1NC(=O)c1nnn(CC(=O)Nc2cccc(C)c2C)c1N | inactive | 
31 | O=c1c2ccc(Cl)cc2nc(-c2cccc(C(F)(F)F)c2)n1O | inactive | 
32 | C[C@@H]1CCC[C@H](C)N1NC(=O)c1ccc(Cl)c(S(N)(=O)=O)c1 |  | -4.56% [at 25.6 µM] (inactive)
33 | O=C(O)C1C2CCC(C2)C1C(=O)NCc1ccco1 (centres undefined) | inactive | 
34 | Cc1nc2cnc(N(C)C)nc2n(-c2ccccc2)c1=O | inactive | 
35 | CCOC(=O)c1cnn(-c2ccccc2)c1-n1cccc1C(=O)C(=O)Nc1ccccc1C(F)(F)F | inactive | 
36 | COc1ccc(/C=C2\N=C(SC)N(C)C2=O)cc1 | inactive | 
37 | C=C[C@]1(C)C[C@H](OC(=O)CO)[C@]2(C)C3C(=O)CC[C@]3(CC[C@H]2C)[C@H](C)[C@H]1O (some centres undefined) |  | -10.6% [at 11.4 µM] (inactive)
38 | COc1cc2nc(N3CCN(C(=O)c4ccco4)CC3)nc(N)c2cc1OC | inactive | 
39 | CC(C)(C)n1nc(-c2ccc(Cl)cc2)c2c(N)ncnc21 | inactive | 
40 | C[C@H]1[C@@H](O)[C@@H](C)\C=C/C=C\C=C/C=C\C=C/C=C\C=C/[C@@H](O[C@H]2O[C@@H](C)[C@@H](O)[C@@H](N)[C@@H]2O)C[C@@H]2O[C@](O)(C[C@@H](O)C[C@@H](O)[C@@H](O)CC[C@@H](O)C[C@@H](O)CC(=O)O[C@H]1C)C[C@@H](O)[C@H]2C(=O)O (stereo in doubt) | inactive | 
41 | Nc1ccc(S(=O)(=O)Nc2ccc(Cl)nn2)cc1 | inactive | 
42 | CCCN[C@@H](C)C(=O)Nc1ccccc1C | inactive | 
43 | COc1cccc(-c2nc(CS(=O)(=O)CC(=O)NCCCOC(C)C)c(C)o2)c1 | inactive | 
44 | CC1=N[C@@](C)(COC(=O)[C@]2(C)N[C@](C)(CO)CO2)COC1=O |  | 10% [at 11.4 µM] (inactive)

Row | SMILES | AC50 | activity, negative = inhibition
45 | Cc1ccc(NCCC(=O)c2ccc(Cl)cc2)cc1 | inactive | 
46 | CCc1nnc(NC(=O)CCC(=O)N2CCN(c3ccccn3)CC2)s1 | inactive | 
47 | O=C(N/N=C/c1ccco1)c1ccc(Br)o1 | inactive | 
48 | COc1ccc(NC(=O)N2CCCC3(CCN(C(=O)c4cnccn4)CC3)C2)cc1 | inactive | 
49 | CC(C)(C)c1ccc(S(=O)(=O)/C=C\C#N)cc1 | inactive | 
50 | Cc1nnsc1SCC(=O)O | inactive | 
51 | O=C(c1cccc(F)c1)N1CCC2(CCCN(Cc3nccs3)C2)CC1 | inactive | 
52 | Cc1ccccc1NC(=O)c1cccc2nc3ccccc3nc12 | inactive | 
53 | COc1cc(COc2cc(N)c(Cl)cc2C(=O)CCC2CCN(CCNS(C)(=O)=O)CC2)cc(OC)c1 | 0.794 µM (active) | 
54 | Cc1noc(C)c1COc1ccc(C(=O)NCC2CCCO2)cc1 (centres undefined) | inactive | 
55 | CCC(C)NC(=O)C1c2cc(OC)c(OC)cc2C(=O)N(C)C1c1cccs1 (centres undefined) | inactive | 
56 | COc1cccc([C@@H]2Oc3ccc(OC)cc3/C(=N/OC[C@@H](C)[C@H](OCc3ccccc3)C(C)C)[C@@H]2O)c1 |  | 0.0498% [at 11.4 µM] (inactive)
57 | Cc1noc(C)c1-c1ccc2ncnc(N(C)C)c2c1 | inactive | 
58 | NCC[C@H](O)C(=O)N[C@H]1C[C@@H](N)[C@@H](O[C@H]2O[C@@H](CN)[C@@H](O)[C@@H](O)[C@@H]2O)[C@@H](O)[C@@H]1O[C@H]1O[C@@H](CO)[C@@H](O)[C@@H](N)[C@@H]1O |  | 3.98% [at 25.6 µM] (inactive)
59 | CN(C)c1ccc(/C=C2/C(=O)N(c3ccc([N+](=O)[O-])cc3)N=C2N2CCOCC2)cc1 | inactive | 
60 | c1ccc(SC(Sc2ccccc2)c2ccc3c(c2)OCO3)cc1 | 3.16 µM (active) | 
61 | Clc1ccc(Nc2ncn[nH]2)cc1 | inactive | 
62 | Cc1ccc(-n2c(C)cc(C(=O)CSc3n[nH]c(N)n3)c2C)cc1 | inactive | 
63 | CCN(CC)C(=O)COc1ccc(S(=O)(=O)N2CCOCC2)cc1 | inactive | 
64 | COc1ccc(NC(=O)N2CC3(CCN(C(=O)c4ccco4)CC3)C2)cc1 | inactive | 
